# From PubChem BioAssay (Tox21)
# Inconclusive results are not listed. Where a call stands in place of a potency, no number is given. Active and inactive are the calls of the source. Calls follow the shape of the dose curve; as a rule, active = well fitted cell-killing curve with a large enough effect in the repeat runs; inconclusive = weak or mixed curves; inactive = no such curve, though single readings can be large or run the other way.
# Test: qHTS assay to identify small molecule agonists of the peroxisome proliferator-activated receptor delta (PPARd) signaling pathway - cell viability counter screen (AID 743211); also: nearly all actives have a fitted effect of over 55% in size
# Conditions: PPARd-bla HEK293H viability, CellTiter-Glo luminescence, 17 h; series mostly up to 62.6 µM
# Procedure, shortened: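 In the same wells used for beta-lactamase reporter measurement, cytotoxicity is scored by CellTiter-Glo. HEK293H PPARd-bla cells receive compound for 17 h at 37C following a 5 h settling period.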
row,Structure (SMILES),Potency
1,O=C(CCCl)NCc1ccccc1,inactive
2,O=C(O[C@@H](C(=O)O)[C@@H](OC(=O)c1ccccc1)C(=O)O)c1ccccc1,inactive
3,Nc1cccc(S(=O)(=O)O)c1,inactive
4,CCOC(=O)c1ccccc1O,inactive
5,CCCOCCC,inactive
6,CC1(C)S[C@@H]2[C@H](NC(=O)C(C(=O)O)c3ccccc3)C(=O)N2[C@H]1C(=O)O (some centres undefined),inactive
7,Cc1cc(NS(=O)(=O)c2ccc(N)cc2)nc(C)n1,inactive
8,Cc1ccc(C)c(N)c1,inactive
9,Cc1cc(S(=O)(=O)O)c(N)cc1Cl,inactive
10,Cc1nnc(SCC2=C(C(=O)O)N3C(=O)[C@@H](NC(=O)Cn4cnnn4)[C@H]3SC2)s1,inactive
11,CC(C)(C)C1CCCCC1=O (centres undefined),inactive
12,CCCC(CCC)(C(=O)OCC)C(=O)OCC,inactive
13,CC(CNC1CCCCC1)OC(=O)c1ccccc1 (centres undefined),inactive
14,CCOc1ccc(OCC)c(Cl)c1,inactive
15,O=C(O)[C@@H]1CSCN1,inactive
16,CC1=C(O)C(=O)OC1C (centres undefined),inactive
17,Cc1ncc(CO)c(CN)c1O,inactive
18,O=S(=O)(O)C(F)(F)F,inactive
19,CN1CCN(c2c(F)cc3c(=O)c(C(=O)O)cn(CCF)c3c2F)CC1,inactive
20,O=C(O)c1cccc(Cl)c1Cl,inactive
21,Cc1ccc([N+](=O)[O-])cc1Cl,inactive
22,NCCCN1CCN(CCCN)CC1,inactive
23,FC(F)(F)c1ccccc1,inactive
24,COC(=O)N[C@H](C(=O)N[C@@H](Cc1ccccc1)[C@@H](O)CN(Cc1ccc(-c2ccccn2)cc1)NC(=O)[C@@H](NC(=O)OC)C(C)(C)C)C(C)(C)C,inactive
